A short description of experiment [1]: Quantitative High-Throughput drug screen in 47 multiple myeloma cell lines against the NCATS MIPE library collection: LP1_DSMZ cell viability assay (AID 1918982). Note: nearly all actives have a fitted effect of over 35% in size. Note: potency is the fitted concentration of half-maximal effect. The gist of the method: (§1)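 qHTS format: cells plated (500/well), pin-dosed with MIPE 4.0 compounds, kept 48 h at 37 °C. Readout was CellTiter-Glo luminescence, median RLU.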
A short description of experiment [2]: Quantitative High-Throughput drug screen in 47 multiple myeloma cell lines against the NCATS MIPE library collection: KMS34_JCRB cell viability assay (AID 1918985). Note: nearly all actives have a fitted effect of over 40% in size. Note: potency is the fitted concentration of half-maximal effect. In a few lines: as §1
The nature of experiment [3]: Quantitative High-Throughput drug screen in 47 multiple myeloma cell lines against the NCATS MIPE library collection: OCIMY7_PLB cell viability assay (AID 1918987). Note: nearly all actives have a fitted effect of over 65% in size. Note: potency is the fitted concentration of half-maximal effect. In a few lines:
as §1

Experiment [4] can be described thus: Quantitative High-Throughput drug screen in 47 multiple myeloma cell lines against the NCATS MIPE library collection: OCIMY5_PLB cell viability assay (AID 1918988). Note: nearly all actives have a fitted effect of over 65% in size. Note: potency is the fitted concentration of half-maximal effect. The gist of the method: as §1
Experiment [5] in a line: Quantitative High-Throughput drug screen in 47 multiple myeloma cell lines against the NCATS MIPE library collection: OPM1_PLB cell viability assay (AID 1918989). Note: nearly all actives have a fitted effect of over 40% in size. Note: potency is the fitted concentration of half-maximal effect. The gist of the method: as §1
Experiment [6] in a line: Quantitative High-Throughput drug screen in 47 multiple myeloma cell lines against the NCATS MIPE library collection: XG6_PLB cell viability assay (AID 1919865). Note: nearly all actives have a fitted effect of over 40% in size. Note: potency is the fitted concentration of half-maximal effect. In a few lines:
as §1

The nature of experiment [7]: Quantitative High-Throughput drug screen in 47 multiple myeloma cell lines against the NCATS MIPE library collection: VP6_DJ cell viability assay (AID 1919867). Note: nearly all actives have a fitted effect of over 40% in size. Note: potency is the fitted concentration of half-maximal effect. The gist of the method: as §1
Experiment [8] in a line: Quantitative High-Throughput drug screen in 47 multiple myeloma cell lines against the NCATS MIPE library collection: PE2_PLB cell viability assay (AID 1919869). Note: nearly all actives have a fitted effect of over 35% in size. Note: potency is the fitted concentration of half-maximal effect. The gist of the method: as §1
Experiment [9] in a line: Quantitative High-Throughput drug screen in 47 multiple myeloma cell lines against the NCATS MIPE library collection: RPMI8226_ATCC cell viability assay (AID 1919871). Note: nearly all actives have a fitted effect of over 30% in size. Note: potency is the fitted concentration of half-maximal effect. In a few lines:
as §1

Experiment [10] in a line: Quantitative High-Throughput drug screen in 47 multiple myeloma cell lines against the NCATS MIPE library collection: OPM2_DSMZ cell viability assay (AID 1919872). Note: nearly all actives have a fitted effect of over 30% in size. Note: potency is the fitted concentration of half-maximal effect. In a few lines:
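CellTiter-Glo luminescence (ATP) after 48 h compound exposure, 37C/5% CO2; 500 cells/well; MIPE 4.0 approved/investigational drugs pinned in; DMSO = 100%, media only = 0% viability.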

A short description of experiment [11]: Quantitative High-Throughput drug screen in 47 multiple myeloma cell lines against the NCATS MIPE library collection: KMS11_JCRBsus cell viability assay (AID 1919873). Note: nearly all actives have a fitted effect of over 50% in size. Note: potency is the fitted concentration of half-maximal effect. In a few lines: as §1
Experiment [12] can be described thus: Quantitative High-Throughput drug screen in 47 multiple myeloma cell lines against the NCATS MIPE library collection: KMS28BM_JCRB cell viability assay (AID 1919874). Note: nearly all actives have a fitted effect of over 35% in size. The gist of the method:
as §1

Experiment [13] in a line: Quantitative High-Throughput drug screen in 47 multiple myeloma cell lines against the NCATS MIPE library collection: U266_ATCC cell viability assay (AID 1919864). Note: nearly all actives have a fitted effect of over 35% in size. Note: potency is the fitted concentration of half-maximal effect. In a few lines: as §1
Experiment [14] is described as follows: Quantitative High-Throughput drug screen in 47 multiple myeloma cell lines against the NCATS MIPE library collection: XG1_PLB cell viability assay (AID 1919866). Note: nearly all actives have a fitted effect of over 35% in size. Note: potency is the fitted concentration of half-maximal effect. In a few lines:
as §1

Experiment [15] can be described thus: Quantitative High-Throughput drug screen in 47 multiple myeloma cell lines against the NCATS MIPE library collection: KMS28PE_JCRB cell viability assay (AID 1918983). Note: nearly all actives have a fitted effect of over 35% in size. Note: potency is the fitted concentration of half-maximal effect. In a few lines:
as §1

The nature of experiment [16]: Quantitative High-Throughput drug screen in 47 multiple myeloma cell lines against the NCATS MIPE library collection: PCM6_Riken cell viability assay (AID 1919870). Note: nearly all actives have a fitted effect of over 30% in size. Note: potency is the fitted concentration of half-maximal effect. In a few lines: as §1
Experiment [17] can be described thus: Quantitative High-Throughput drug screen in 47 multiple myeloma cell lines against the NCATS MIPE library collection: SKMM1_PLB cell viability assay (AID 1919863). Note: nearly all actives have a fitted effect of over 35% in size. Note: potency is the fitted concentration of half-maximal effect. The settings on record: SKMM1 myeloma viability, CellTiter-Glo ATP, 48 h; viability: active compounds read low. In a few lines:
as §1
On the technique in general: In ATP-based viability assays light output follows the ATP content of the culture.

The nature of experiment [18]: Quantitative High-Throughput drug screen in 47 multiple myeloma cell lines against the NCATS MIPE library collection: UTMC2_PLB cell viability assay (AID 1919868). Note: nearly all actives have a fitted effect of over 55% in size. Note: potency is the fitted concentration of half-maximal effect. The conditions noted are these: CellTiter-Glo ATP luminescence, 48 h; viability (% of DMSO control): at 45.8 µM (top of the series). In a few lines: as §1
A short description of experiment [19]: Quantitative High-Throughput drug screen in 47 multiple myeloma cell lines against the NCATS MIPE library collection: L363_DSMZ cell viability assay (AID 1918984). In a few lines: as §1

The structures appear in SMILES notation. Several values for one entry are separate records, joined by “and”; a condition that tells them apart may be missing. Equal values may be shown once. Records with an inconclusive call do not appear. Unmarked numbers belong to inactive results. Activity calls are given as the source filed them. Calls come from the whole dose curve; as a rule, active = well fitted cell-killing curve with a large enough effect; inconclusive = small, poorly fitted or top-dose-only effect, or effect the other way; inactive = no such curve, though single readings can be large or run the other way.

Take `CCOc1ccc(Cc2cc([C@@H]3O[C@H](CO)[C@@H](O)[C@H](O)[C@@H]3O)ccc2Cl)cc1`: the Potency entry in experiment [1], in experiment [2], in [4], in [8], in experiment [9] and in [10] was “inactive” in each case. Also, the Potency entry in experiment [11] and in [12] was “inactive” each time. Also, the Potency in experiment [3] is 3.72 µM (active); in experiment [5], 14.8 µM (active); in [6], 3.32 µM (active); in experiment [7], 16.6 µM (active).
For the compound `NCCc1ccc(O)c(O)c1`, the Potency is 8.33 µM (active) in experiment [1]; 8.33 µM (active) in experiment [2]; 20.9 µM (active) in experiment [4]; 23.5 µM (active) in [7]; 18.7 µM (active) in experiment [9]; 13.2 µM (active) in experiment [10]. Moreover, the Potency in experiment [11] was 9.35 µM (active). Moreover, the Potency entry in experiment [12] is “inactive”.
As to `NC[C@H](O)c1ccc(O)c(O)c1`, the Potency result in experiment [1], in experiment [2], in [13], in experiment [6], in experiment [14] and in experiment [10] was “inactive” each time. Moreover, the figures for the Potency in experiment [4], in experiment [7] and in [8] were 1.32 µM (active), 2.96 µM (active) and 11.8 µM (active), respectively.
`C[C@H](NC(=O)Cc1cc(F)cc(F)c1)C(=O)N[C@@H]1C(=O)N(C)c2ccccc2-c2ccccc21`: the Potency result in experiment [1], in [15], in experiment [7] and in experiment [11] was “inactive” in each case. Besides, the Potency is 16.6 µM (active) in experiment [4], 16.6 µM (active) in experiment [13], 5.9 µM (active) in experiment [8] and 5.26 µM (active) in experiment [16].
Turning to `Nc1cccc(S(=O)(=O)N2CCCN(S(=O)(=O)c3ccc4c(c3)OCCO4)CC2)c1`, the figures for the Potency in experiment [1], in experiment [14] and in experiment [7] were 16.6 µM (active), 7.43 µM (active) and 8.33 µM (active), respectively. The Potency entry in experiment [2], in experiment [5], in experiment [10] and in [12] was “inactive” in each case. Further, in experiment [17], the viability is 103%.
For the compound `Cc1oncc1C(=O)Nc1ccc(C(F)(F)F)cc1`, the Potency is 10.5 µM (active) in experiment [1] and 16.6 µM (active) in experiment [14]. For the same compound, the Potency result in experiment [3], in [18], in experiment [8], in experiment [16] and in experiment [10] was “inactive” each time. In addition, the viability in [17] was 115%.
In the case of `Cc1ccc(-n2nc(C(C)(C)C)cc2NC(=O)Nc2ccc(OCCN3CCOCC3)c3ccccc23)cc1`, the Potency entry in experiment [1], in [10] and in experiment [12] was “inactive” throughout. Also, the Potency was 2.96 µM (active) in [3]; 20.9 µM (active) in experiment [4]; 26.4 µM (active) in [5]; 23.5 µM (active) in [13]; 10.5 µM (active) in experiment [7]; 4.18 µM (active) in experiment [18]. The Potency is 16.6 µM (active) in experiment [8] and 23.5 µM (active) in experiment [16].
Regarding `CCCc1nc2c(C)cc(-c3nc4ccccc4n3C)cc2n1Cc1ccc(-c2ccccc2C(=O)O)cc1`, the Potency result in experiment [1], in experiment [2], in [5], in experiment [9], in experiment [10] and in experiment [11] was “inactive” in each case. The Potency result in experiment [12] was “inactive”. For the same compound, the viability in experiment [17] is 142%. The Potency in experiment [7] was 16.6 µM (active); in [8], 11.8 µM (active).
Take `CCN(CC)CCCC(C)Nc1ccnc2cc(Cl)ccc12` (centres undefined): the Potency result in experiment [1], in experiment [2], in experiment [8], in [9] and in experiment [10] was “inactive” in each case. Also, the viability in experiment [17] is 95.1%. Moreover, the Potency in experiment [14] is 10.5 µM (active); in experiment [7] it was 11.8 µM (active); in [16], 10.5 µM (active).
Take `CC(C=CC1=C(C)CCCC1(C)C)=CC=CC(C)=CC(=O)O`: the Potency entry in experiment [1] and in [12] was “inactive” throughout. In addition, the Potency in [3] is 2.64 µM (active); in experiment [4], 14.8 µM (active); in experiment [5] it was 8.33 µM (active); in experiment [17], 14.8 µM (active); in [6] it was 935 nM (active) and 5.26 µM (active); in [8], 16.6 µM (active). Also, in experiment [16], the Potency is 14.8 µM (active) and 18.7 µM (active).
Regarding `Cc1c(C)c2c(c(C)c1O)CCC(C)(COc1ccc(CC3SC(=O)NC3=O)cc1)O2` (centres undefined), the Potency result in experiment [1], in [5], in experiment [13], in experiment [14], in experiment [7] and in experiment [9] was “inactive” each time. Further, the Potency entry in experiment [10] and in experiment [12] was “inactive” each time. The viability in experiment [17] was 114%. Also, the Potency in experiment [8] and in [16] was 20.9 µM (active) throughout.
`Cc1ccc(N(CC2=NCCN2)c2cccc(O)c2)cc1`: the Potency in [15] is 5.26 µM (active); in experiment [19] it was 11.8 µM (active); in experiment [4], 23.5 µM (active); in experiment [5], 23.5 µM (active); in [17], 29.6 µM (active); in experiment [11] it was 18.7 µM (active). Besides, the Potency result in experiment [7] and in experiment [16] was “inactive” in each case.
Regarding `CC(C)(C)OC(=O)CN(Cc1ccc(Cl)cc1)Cc1ccc([N+](=O)[O-])s1`, the Potency in experiment [1] and in experiment [4] was 18.7 µM (active) each time.
On to `O=C(C1CC1)N1CC[C@@H](Cn2c(-c3ccc(-c4ccc5occc5c4)cc3)nc3cnccc32)C1`, for which the Potency is 10.5 µM (active) in experiment [1], 4.18 µM (active) in experiment [4], 16.6 µM (active) in [14] and 20.9 µM (active) in experiment [10]. In addition, the viability in [17] was 107%. In addition, the Potency result in experiment [9] is “inactive”.

What is called viability is a read-out of living cells in per cent, often relative to untreated cells.

These data come from PubChem BioAssay (NCATS).
